According to PubChem BioAssay (NCATS):
Inconclusive results are not listed. Unless noted, calls follow the shape of the dose curve; as a rule, active = well fitted curve in either direction with a large enough effect (not every such curve was filed as active); inconclusive = small, poorly fitted or top-dose-only effect, or another doubt; inactive = flat fitted curve, though single readings scatter.

Key:
[1] = AP1 Signaling Pathway (AID 357); details: ME-180 AP-1-bla reporter, EGF-induced, beta-lactamase ratio, 5 h; at 17.2 µM (top of the series) unless noted; also: % is scaled to controls: 0 for no effect and ±100 for the full control effect
How it was run: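 Titration-series screen for positive or negative modulators of EC50 EGF-induced signaling in ME-180 cells carrying an AP-1-driven beta-lactamase reporter. After 5 hours at 37 degrees Celsius, CCF4 460nm/530nm emission ratio gave %Activity; AC50 values derived.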

[2] = NFAT Signaling Pathway (AID 444); details: Jurkat NFAT-bla M1, carbachol, beta-lactamase ratio, 5 h; at 17.2 µM (top of the series) unless noted;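 also: carbachol stimulus at about its EC50 of 1 µM final; % is scaled to controls: 0 for no effect and ±100 for the full control effect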
How it was run: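 Jurkat cells with NFAT-driven β-lactamase reporter and co-expressed M1 receptor, stimulated with carbachol (final 1 uM, ~EC50), compound titration, 5 h at 37 °C. CCF4 loaded 1 h at RT; 460/530 nm ratio gave %activity and AC50.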

[3] = Stat Signaling Pathway (AID 446); details: ME-180 SIE beta-lactamase reporter, IL-6 stimulated, 5 h; at 17.2 µM (top of the series) unless noted;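 also: ME-180 cervical cancer cells given 40 pM IL-6 alongside compound; SIE-controlled beta-lactamase reporter measured as 460/530 nm FRET emission ratio; % is scaled to controls: 0 for no effect and ±100 for the full control effect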
How it was run: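 Reporter line: ME-180 cervical carcinoma, SIE-beta-lactamase. Treatment: compound with 40 pM IL-6, 5 hrs, 37 C, in low-serum OPTI-MEM with 10 mM HEPES pH 7.3. Detection: 460/530 nm fluorescence.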

[4] = target: Glucocorticoid receptor (Homo sapiens) (UniProt P04150); test: GR-GFP Redistribution (AID 450;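 active = compounds whose dose series gives a full or clear partial fitted curve of increased nuclear translocation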; also: potency is read from the fitted curve at half-maximal effect); details: U2OS GR-GFP nuclear translocation, laser cytometry, 2 h; series mostly up to 20.6 µM
Chain of Glucocorticoid receptor (Homo sapiens) (P04150 whole entry, looked up): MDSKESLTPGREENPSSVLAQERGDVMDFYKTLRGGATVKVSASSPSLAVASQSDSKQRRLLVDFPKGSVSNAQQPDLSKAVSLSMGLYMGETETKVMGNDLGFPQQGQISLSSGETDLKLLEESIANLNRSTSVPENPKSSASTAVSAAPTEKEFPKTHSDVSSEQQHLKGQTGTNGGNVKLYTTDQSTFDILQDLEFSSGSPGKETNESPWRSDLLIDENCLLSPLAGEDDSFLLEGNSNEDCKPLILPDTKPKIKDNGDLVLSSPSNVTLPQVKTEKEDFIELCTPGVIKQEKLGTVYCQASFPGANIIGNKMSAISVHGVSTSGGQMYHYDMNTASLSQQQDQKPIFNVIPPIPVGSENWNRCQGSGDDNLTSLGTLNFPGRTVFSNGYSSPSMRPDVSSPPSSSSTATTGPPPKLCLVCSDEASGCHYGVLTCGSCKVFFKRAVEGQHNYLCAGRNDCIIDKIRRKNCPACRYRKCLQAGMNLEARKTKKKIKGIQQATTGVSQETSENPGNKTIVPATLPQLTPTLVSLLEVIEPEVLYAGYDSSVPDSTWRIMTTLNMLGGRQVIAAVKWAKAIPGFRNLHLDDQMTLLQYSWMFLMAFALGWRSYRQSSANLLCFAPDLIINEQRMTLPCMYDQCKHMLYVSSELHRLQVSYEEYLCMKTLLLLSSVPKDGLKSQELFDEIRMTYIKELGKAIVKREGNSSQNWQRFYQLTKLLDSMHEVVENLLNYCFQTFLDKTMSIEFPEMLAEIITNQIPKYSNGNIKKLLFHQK

C=CCN=C(C)C1=C(O)CCC1=O
inactive: activity change, negative = inhibition [1] 23.8% | activity change, negative = inhibition [2] -7.26% | activity, negative = inhibition [3] 20.3% | Potency [4] > 20.6 µM

CC(C)NCc1c(O)c(Br)cc2oc3c(c12)CCCC3
inactive: activity change, negative = inhibition [1] 28.5% | activity change, negative = inhibition [2] 0.46% | activity, negative = inhibition [3] 5.85% | Potency [4] > 20.6 µM

CCCCCOc1ccccc1C(=O)NCCCC(=O)O
inactive: activity change, negative = inhibition [1] 2.16% | activity change, negative = inhibition [2] -1.98% | activity, negative = inhibition [3] 1.72% | Potency [4] > 20.6 µM

COC(=O)c1ccc(N2C(=O)CC(N3CCN(C(=O)c4ccco4)CC3)C2=O)cc1 (stereo not given)
inactive: activity change, negative = inhibition [1] 3.9% | activity change, negative = inhibition [2] -1.87% | activity, negative = inhibition [3] 0.889% | Potency [4] > 20.6 µM

Cc1cc(C)n(CC2CC(=O)N(c3cc(Cl)cc(Cl)c3)C2=O)n1 (stereo not given)
inactive: activity change, negative = inhibition [1] -15.1% | activity change, negative = inhibition [2] -7.21% | activity, negative = inhibition [3] 2.96% | Potency [4] > 20.6 µM

c1ccc(-n2c(Cc3cccnc3)nc3cnccc32)cc1
inactive: activity change, negative = inhibition [1] -10.4% | activity change, negative = inhibition [2] 15.3% | activity, negative = inhibition [3] 6.69% | Potency [4] > 20.6 µM

COc1ccc(OC)c(C2=Nn3c(nnc3-c3ccco3)SC2)c1
inactive: activity change, negative = inhibition [1] -13.7% | activity change, negative = inhibition [2] 24.6% | activity, negative = inhibition [3] -6.07% | Potency [4] > 20.6 µM

CC(=O)Oc1ccccc1C1OC(=O)c2ccccc2N1C(C)=O (stereo not given)
inactive: activity change, negative = inhibition [1] 14.3% | activity change, negative = inhibition [2] 12.4% | activity, negative = inhibition [3] 5.01% | Potency [4] > 20.6 µM

CC(=O)OCC(=O)[C@H]1CC[C@H]2[C@@H]3CC=C4C[C@@H](O)CC[C@]4(C)[C@H]3CC[C@]12C
inactive: activity change, negative = inhibition [1] 12.9% | activity change, negative = inhibition [2] 4.8% | activity, negative = inhibition [3] -2.21% | Potency [4] > 20.6 µM

O=C(c1ccc(N2C(=O)C3CC=C(Cl)CC3C2=O)cc1)N1CCCCC1 (stereo not given)
inactive: activity change, negative = inhibition [1] -18.4% | activity change, negative = inhibition [2] 13% | activity, negative = inhibition [3] -8.18% | Potency [4] > 20.6 µM

CCc1nc2c(sc3nc(N4CCOCC4)c4c(c32)CC(C)(C)OC4)c(=O)o1
inactive: activity change, negative = inhibition [1] 3.92% | activity change, negative = inhibition [2] -0.695% | activity, negative = inhibition [3] -6.95% | Potency [4] > 20.6 µM

COc1ccc(OC)c(C2C(C#N)=C(N)Oc3cc(C)[nH]c(=O)c32)c1 (stereo not given)
inactive: activity change, negative = inhibition [1] -7.62% | activity change, negative = inhibition [2] -4.06% | activity, negative = inhibition [3] 3.99% | Potency [4] > 20.6 µM

O=C(NCc1cccnc1)c1ccc(=O)oc1
inactive: activity change, negative = inhibition [1] 10.5% | activity change, negative = inhibition [2] -0.473% | activity, negative = inhibition [3] 0.949% | Potency [4] > 20.6 µM

C#CC1CN(Cc2ccccc2)CC(C#C)N1C (stereo not given)
inactive: activity change, negative = inhibition [1] 9.35% | activity change, negative = inhibition [2] -2.08% | activity, negative = inhibition [3] 9.92% | Potency [4] > 20.6 µM

O=c1[nH]cnc2cc(-c3ccccc3)sc12
inactive: activity change, negative = inhibition [1] -9.08% | activity change, negative = inhibition [2] 3.27% | activity, negative = inhibition [3] 9.54% | Potency [4] > 20.6 µM

O=C(Nn1cnnc1)C(c1ccccc1)c1ccccc1
inactive: activity change, negative = inhibition [1] 13.7% | activity change, negative = inhibition [2] -6.95% | activity, negative = inhibition [3] 3.83% | Potency [4] > 20.6 µM

COCCn1c(SCc2c(F)cccc2Cl)nc2c1c(=O)[nH]c(=O)n2C
inactive: activity change, negative = inhibition [1] -17.8% | activity change, negative = inhibition [2] -0.711% | activity, negative = inhibition [3] -1.06% | Potency [4] > 20.6 µM

Cc1ccc(N(CC(O)CN(C)C)S(=O)(=O)c2ccccc2)cc1 (stereo not given)
inactive: activity change, negative = inhibition [1] -7.29% | activity change, negative = inhibition [2] -10.3% | activity, negative = inhibition [3] 1.04% | Potency [4] > 20.6 µM

CC(C)Oc1ccc(Cc2c(O)nc(NCCCN(C)C)[nH]c2=O)cc1
inactive: activity change, negative = inhibition [1] 9.78% | activity change, negative = inhibition [2] 3.21% | activity, negative = inhibition [3] 4.27% | Potency [4] > 20.6 µM

CCC1=C(C(=O)OC)C(c2cc(OC)ccc2OC)C(C#N)=C(N)O1 (stereo not given)
inactive: activity change, negative = inhibition [1] -1.51% | activity change, negative = inhibition [2] -14.5% | activity, negative = inhibition [3] 4.21% | Potency [4] > 20.6 µM
